Results published in PubChem BioAssay (Tox21).
Values without a mark were called inactive. Records with an inconclusive call do not appear. A call without a number means that no potency is given here. Active and inactive are the calls of the source. Unless noted, calls follow the shape of the dose curve; as a rule, active = well fitted curve in the direction sought with a large enough effect in the repeat runs; inconclusive = weak or mixed curves; inactive = no such curve, though single readings can be large; an effect the other way counts as inactive or inconclusive.

Columns and labels:
[1] = qHTS assay for small molecules that induce genotoxicity in human embryonic kidney cells expressing luciferase-tagged ATAD5 (AID 651632); also: nearly all actives have a fitted effect of over 15% in size
Method in brief: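 Test compounds were delivered by pin tool onto HEK293T reporter cells (2,000/well) expressing ATAD5 fused to luciferase. After 16 hr at 37C, 5% CO2, Amplite was added for 30 min at room temperature and luminescence was measured.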

[2] = qHTS assay for small molecule agonists of the p53 signaling pathway - cell viability (AID 651633; calls by dose curve;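 also: p53RE-bla HCT reporter cells with a stable beta-lactamase p53 reporter; series mostly up to about 83 µM; nearly all actives have a fitted effect of over 30% in size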)
Method in brief: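 p53RE-bla cells were treated with compound for 16 hours at 37 C. Cytotoxicity was then measured as CellTiter-Glo luminescence after 30 min at room temperature.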

[3] = qHTS assay for small molecules that induce genotoxicity in human embryonic kidney cells expressing luciferase-tagged ATAD5 - cell viability (AID 651634; calls by dose curve; also: nearly all actives have a fitted effect of over 25% in size)
Method in brief: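 Quantitative high-throughput format. HEK293T cells expressing ATAD5 fused to luciferase were plated at 2,000 cells/well and treated 15.5 hr with compound versus DMSO. Viability was determined by fluorescent live-cell protease substrate, 30 min at 37C.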

[4] = qHTS assay for small molecule disruptors of the mitochondrial membrane potential - cell viability (AID 720634; calls by dose curve;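 also: human HepG2 liver cancer cells; series mostly up to about 83 µM; nearly all actives have a fitted effect of over 20% in size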)
Method in brief: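 Same-well counter-screen: following the MMP dye addition, CellTiter-Glo was added to 1 hr compound-treated HepG2 cells and luminescence read after 30 min at room temperature.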

[5] = qHTS assay to test for compound auto fluorescence at 590 nm (red) in HepG2 cells (AID 720674)
Method in brief: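 Seeding: 2,000 HepG2 cells/well, MEM/10% FBS, overnight 37 C. Dosing: compound vs DMSO. Incubation: 1 hr, 37 C, 5% CO2. Read: fluorescence 540 ex/590 em, Rose Bengal sodium as red reference.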

[6] = qHTS assay to test for compound auto fluorescence at 535 nm (green) in HepG2 cells (AID 720675)
[7] = qHTS assay to test for compound auto fluorescence at 460 nm (blue) in HEK293 cells (AID 720678)
Method in brief: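 Measured: blue fluorescence (Ex 405/Em 460 nm) of compound-treated HEK293 cells, incubated overnight at 37C with 5% CO2 and scaled to triamterene equivalents.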

[8] = qHTS assay to test for compound auto fluorescence at 590 nm (red) in HEK293 cells (AID 720679)
Method in brief: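 Using HEK293 cells at 2,000 per well, the screen added 23 nL of each compound after cell attachment and incubated overnight (37C, 5% CO2). The plate reader then captured red-label fluorescence, Ex/Em 540/590nm.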

[9] = qHTS assay to test for compound auto fluorescence at 460 nm (blue) in HEK293 cell free culture (AID 720681)
Method in brief: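 Compounds were added to cell-free DMEM with 10% FBS and fluorescence read directly. The blue channel used 405 nm excitation and 460 nm emission, with triamterene as the reference fluorophore.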

[10] = qHTS assay to test for compound auto fluorescence at 535 nm (green) in HEK293 cell free culture (AID 720682)
Method in brief: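 Each library compound, or DMSO control, is added by pintool to medium alone, comprising DMEM and 10% FBS. Emission at 535 nm following 485 nm excitation is quantified against fluorescein.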

[11] = qHTS assay to test for compound auto fluorescence at 590 nm (red) in HEK293 cell free culture (AID 720683)
Method in brief: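 Cell-free wells of DMEM with 10% FBS received compound, and intrinsic fluorescence was read at excitation/emission 540/590 nm. Values expressed as equivalence to Rose Bengal sodium.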

[12] = qHTS assay to test for compound auto fluorescence at 590 nm (red) in HepG2 cell free culture (AID 720684)
Method in brief: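 Rose Bengal sodium served as the reference for red signal. Test compounds were dispensed into serum-containing MEM (10% FBS) without cells, and plates were read at 540/590 nm.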

[13] = qHTS assay to test for compound auto fluorescence at 460 nm (blue) in HepG2 cell free culture (AID 720685)
Method in brief: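 Cell-free plates of MEM plus 10% FBS received 23 nL compound or DMSO vehicle; blue-channel (405/460 nm) intensity scored against triamterene as reference fluorophore.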

[14] = qHTS assay to test for compound auto fluorescence at 535 nm (green) in HepG2 cell free culture (AID 720686)
[15] = qHTS assay to test for compound auto fluorescence at 460 nm (blue) in HepG2 cells (AID 720687)
Method in brief: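 HepG2 cells in MEM with 10% FBS, attached overnight at 37 C, were exposed to compound or DMSO for 1 hr at 37 C, 5% CO2. Blue fluorescence was read at 405/460 nm, with triamterene as reference fluorophore.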

[16] = target: Glucocorticoid receptor (Homo sapiens) (UniProt P04150); assay: qHTS assay to identify small molecule agonists of the glucocorticoid receptor (GR) signaling pathway (AID 720691; active = well fitted activation curve with a large enough effect in the signal ratio in the repeat runs, not every such curve was filed as active; the % refers to the signal ratio)
Method in brief: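 A HeLa cervical cancer line expressing GR and a glucocorticoid response element-driven beta-lactamase gene is treated with compounds for 18 h; LiveBLAzer B/G FRET substrate is then applied and fluorescence read.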

[17] = qHTS assay to test for compound auto fluorescence at 535 nm (green) in HEK293 cells (AID 720680)
[18] = target: Glucocorticoid receptor (Homo sapiens) (UniProt P04150); assay: qHTS assay to identify small molecule antagonists of the glucocorticoid receptor (GR) signaling pathway (AID 720692; active = well fitted inhibition curve with a large enough effect in the signal ratio in the repeat runs, not every such curve was filed as active; the % refers to the signal ratio)
Method in brief: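 GRE-bla HeLa line, dex-stimulated (5 nM final). Compound exposure 18 h, 37 C. Beta-lactamase FRET read after 2 h RT substrate.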

[19] = qHTS assay for small molecule disruptors of the mitochondrial membrane potential (AID 720635); also: potency is read from the fitted curve at half-maximal effect
Method in brief: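 HepG2 cells exposed to compound 1 hr at 37C, then Mito-MPS dye 30 min. Ratio read of aggregate (540/590 nm) versus monomer (490/535 nm) fluorescence.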

Glucocorticoid receptor (Homo sapiens), sequence (P04150 whole entry, looked up): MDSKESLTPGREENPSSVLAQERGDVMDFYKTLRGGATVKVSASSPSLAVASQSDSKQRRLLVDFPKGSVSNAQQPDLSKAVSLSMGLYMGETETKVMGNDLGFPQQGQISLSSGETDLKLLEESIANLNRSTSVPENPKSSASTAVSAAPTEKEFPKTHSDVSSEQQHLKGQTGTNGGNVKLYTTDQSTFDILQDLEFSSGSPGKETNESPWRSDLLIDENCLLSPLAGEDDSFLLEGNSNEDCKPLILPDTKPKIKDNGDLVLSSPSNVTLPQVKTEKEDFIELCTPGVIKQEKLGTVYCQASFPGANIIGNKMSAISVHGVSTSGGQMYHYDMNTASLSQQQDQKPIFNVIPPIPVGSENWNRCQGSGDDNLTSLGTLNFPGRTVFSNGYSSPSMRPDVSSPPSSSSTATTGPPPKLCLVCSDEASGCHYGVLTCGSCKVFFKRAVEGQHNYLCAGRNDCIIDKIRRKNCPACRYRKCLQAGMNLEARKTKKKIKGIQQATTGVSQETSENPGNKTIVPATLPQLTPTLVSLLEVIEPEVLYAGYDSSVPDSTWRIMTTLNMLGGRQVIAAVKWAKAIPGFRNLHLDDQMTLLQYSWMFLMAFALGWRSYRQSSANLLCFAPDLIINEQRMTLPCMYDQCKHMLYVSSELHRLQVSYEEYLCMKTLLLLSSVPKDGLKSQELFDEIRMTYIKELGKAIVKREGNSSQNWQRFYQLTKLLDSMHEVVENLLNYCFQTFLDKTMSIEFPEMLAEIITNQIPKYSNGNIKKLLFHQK

| SMILES | Potency [1] | Potency [2] | Potency [3] | Potency [4] | outcome [5] | outcome [6] | Potency [7] | outcome [8] | Potency [9] | outcome [10] | outcome [11] | outcome [12] | outcome [13] | outcome [14] | outcome [15] | Potency [16] | outcome [17] | Potency [18] | Potency [19] |
| --- | --- | --- | --- | --- | --- | --- | --- | --- | --- | --- | --- | --- | --- | --- | --- | --- | --- | --- | --- |
| CC(=O)c1ccc(Cl)c(Cl)c1Cl | inactive | inactive | inactive | inactive | inactive | inactive | inactive | inactive | inactive | inactive | inactive | inactive | inactive | inactive | inactive | inactive |  |  |  |
| COC(=O)c1cc(Cl)ccc1[N+](=O)[O-] | inactive | inactive | inactive | inactive | inactive | inactive | inactive | inactive | inactive | inactive |  |  | inactive | inactive | inactive | inactive | inactive |  |  |
| CC/C=C\CCO | inactive | inactive | inactive | inactive | inactive | inactive | inactive | inactive | inactive | inactive | inactive |  | inactive | inactive | inactive | inactive | inactive | inactive |  |
| C[C@@H](O)[C@H]1C(=O)N2C(C(=O)O)=C(S[C@@H]3CN[C@H](CNS(N)(=O)=O)C3)[C@H](C)[C@H]12 | inactive | inactive | inactive | inactive | inactive | inactive | inactive | inactive | inactive |  | inactive |  | inactive | inactive | inactive | inactive | inactive | inactive | inactive |
| CC(C(=O)O)c1ccc2c(c1)Cc1cccnc1O2 (stereo unspecified) | inactive | inactive | inactive |  | inactive | inactive | inactive | inactive | inactive | inactive | inactive |  | inactive | inactive | inactive | inactive | inactive | inactive | inactive |
| O=c1c2ccccc2oc2ccccc12 | inactive | inactive | inactive |  |  | inactive | inactive | inactive | inactive | inactive | inactive | inactive | inactive | inactive | inactive | inactive | inactive |  | inactive |
| C=CC(=O)NC(C)(C)C | inactive | inactive | inactive | inactive | inactive | inactive | inactive | inactive | inactive | inactive | inactive | inactive | inactive | inactive | inactive | inactive | inactive | inactive |  |
| O=C(N[C@@H](Cc1ccccc1)[C@@H](O)C(=O)N1C[C@@H](O)[C@@H](O)C1)c1cc2cc(Cl)ccc2[nH]1 | inactive | inactive | inactive | inactive |  | inactive | inactive | inactive | inactive | inactive | inactive | inactive | inactive | inactive | inactive |  | inactive |  |  |
| CCCCCCCCNC | inactive | inactive | inactive | inactive | inactive | inactive | inactive | inactive | inactive | inactive | inactive | inactive | inactive | inactive | inactive | inactive |  |  |  |
| CC(=O)Oc1cccc2c1C(=O)c1c(OC(C)=O)cc(C(=O)O)cc1C2=O | inactive | inactive | inactive |  |  | inactive | inactive | inactive | inactive | inactive | inactive | inactive | inactive | inactive | inactive |  |  |  | 13.3 µM (active) |
| O=C(O)c1ccc(O)c(O)c1 | inactive | inactive | inactive | inactive | inactive | inactive | inactive | inactive | inactive | inactive | inactive | inactive | inactive | inactive | inactive | inactive | inactive |  |  |
| OCCOc1cccc(OCCO)c1 | inactive | inactive | inactive | inactive |  | inactive | inactive | inactive | inactive | inactive |  | inactive | inactive | inactive | inactive |  | inactive |  |  |
| O=[N+]([O-])c1ccc(Cl)cc1Cl | inactive | inactive | inactive | inactive | inactive | inactive | inactive | inactive | inactive | inactive | inactive | inactive | inactive | inactive | inactive | inactive | inactive |  |  |
| FC(F)(Cl)C(F)(Cl)Cl | inactive | inactive | inactive |  | inactive | inactive | inactive | inactive | inactive |  | inactive | inactive | inactive | inactive | inactive |  | inactive |  | inactive |
| Cc1ccc(NC=O)c(C)c1 | inactive | inactive | inactive |  | inactive | inactive | inactive | inactive | inactive | inactive | inactive | inactive | inactive | inactive | inactive | inactive | inactive | inactive |  |
| C=CC(=O)OCCCCCCCCCC | inactive | inactive | inactive |  | inactive | inactive | inactive | inactive | inactive | inactive |  |  | inactive | inactive | inactive | inactive | inactive | inactive |  |
